We go through seven compounds from PubChem BioAssay (NCI).

Among the test systems are NCI-H23 lung; NCI-H226 lung; NCI-H322M lung; HOP-62 NSCLC; NCI-H460 lung; HOP-92 NSCLC; NCI-H522 lung; A549/ATCC NSCLC; 786-0 renal; COLO 205 colon; DU-145 prostate; K-562 leukemia; MALME-3M melanoma; MDA-MB-231 breast; RXF 393 renal; SF-268 CNS; SF-295 CNS; SF-539 CNS; UACC-257 melanoma; M14 melanoma.
What all share (assay): NCI-60 one-dose screen, 48 h (100 = growth as untreated, 0 = no growth, -100 = all killed)
Settings in all cases: 10 µM unless noted

Compounds without any hit were thinned out: in the full panel of roughly 83,000, 20% have a hit.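 Each cell line was grown in a 96-well plate and treated with one concentration of compound for 48 hours. Values below 10 were considered active.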 A number with no mark means an inactive call. Active and inactive are the calls of the source.

As for `CCOc1ccc(N2C(=O)CCSC2=S)cc1`, the growth is 102% with NCI-H23 lung; 100% in the assay with NCI-H226 lung; 108% in the assay with NCI-H322M lung; 118% in the assay with HOP-62 NSCLC; 106% in the assay on NCI-H460 lung; 89% in the assay on HOP-92 NSCLC. Besides, the growth in the assay on NCI-H522 lung is 90.9%; in the assay on A549/ATCC NSCLC, 106%; in the assay on 786-0 renal it was 106%; in the assay with COLO 205 colon it was 112%; in the assay with DU-145 prostate it was 103%; in the assay on K-562 leukemia it was 111%. In addition, the growth with MALME-3M melanoma is 96%; in the assay on MDA-MB-231 breast, 104%; in the assay with RXF 393 renal it was 117%; in the assay with SF-268 CNS, 104%; with SF-295 CNS, 95.7%; in the assay on SF-539 CNS, 94.9%. For the same compound, the values for the growth in the assay with UACC-257 melanoma and in the assay on M14 melanoma were 99% and 102%, respectively.

In the case of `C#Cc1c(I)n(C2OC(CO[Si](C)(C)C(C)(C)C)C3OC(C)(C)OC32)c(=O)[nH]c1=O` (stereo not given), the growth was 85.7% in the assay on NCI-H23 lung; 98.1% in the assay with NCI-H226 lung; 113% in the assay with NCI-H322M lung; 97% in the assay on HOP-62 NSCLC; 114% in the assay on NCI-H460 lung; -80.9% (active) in the assay with HOP-92 NSCLC. In addition, the growth in the assay on NCI-H522 lung was 101%; with A549/ATCC NSCLC, 92.6%; in the assay with 786-0 renal, 93.9%; in the assay on COLO 205 colon, -88.2% (active); in the assay on DU-145 prostate, 25.1%; in the assay on K-562 leukemia it was -35.5% (active). The growth in the assay with MALME-3M melanoma is 66.4%; in the assay on MDA-MB-231 breast, 16.1%; with RXF 393 renal, -72.3% (active); in the assay on SF-268 CNS it was 100%; with SF-295 CNS it was 120%; with SF-539 CNS, 92.4%. The growth in the assay on UACC-257 melanoma is 64.1%; in the assay on M14 melanoma, 76.4%.

In the case of `CC1=C(C(=O)c2ccccc2)C(c2ccc3c(c2)OCO3)NC(=S)N1` (stereo not given), the growth in the assay on NCI-H23 lung was 48%; with NCI-H226 lung it was 66.5%; in the assay with NCI-H322M lung it was 67.7%; with HOP-62 NSCLC it was 51.8%; in the assay with NCI-H460 lung, 8.05% (active); with HOP-92 NSCLC, 92.3%. For the same compound, the growth with NCI-H522 lung is 38.3%; with A549/ATCC NSCLC, 40.3%; with 786-0 renal, 58.9%; in the assay on COLO 205 colon, 47.6%; with DU-145 prostate, 78.7%; in the assay with K-562 leukemia, 24.6%. Besides, the growth in the assay with MALME-3M melanoma is 54.5%; in the assay on MDA-MB-231 breast it was 79.1%; in the assay on RXF 393 renal, 59.5%; in the assay on SF-268 CNS, 75.8%; in the assay on SF-295 CNS, 51.2%; with SF-539 CNS it was 36.4%. The growth in the assay with UACC-257 melanoma was 57.2%; in the assay with M14 melanoma, 34.6%.

As for `COc1ccc(-c2ccc(-c3ccc(C(=N)N)nc3)s2)cc1`, the growth in the assay with NCI-H23 lung is -29.9% (active); with NCI-H226 lung it was 83.4%; in the assay with NCI-H322M lung, -19.8% (active); with HOP-62 NSCLC, -54.9% (active); in the assay on NCI-H460 lung, -85.1% (active); in the assay on HOP-92 NSCLC, 77.9%. Also, the growth is -44.9% (active) in the assay with NCI-H522 lung; -56.7% (active) in the assay on A549/ATCC NSCLC; -84.2% (active) with 786-0 renal; -52.2% (active) in the assay on COLO 205 colon; -91.5% (active) with DU-145 prostate; -27% (active) in the assay with K-562 leukemia. In addition, the growth in the assay on MALME-3M melanoma was 87.7%; in the assay on MDA-MB-231 breast it was -79.8% (active); with RXF 393 renal, 66.4%; in the assay on SF-268 CNS it was -65.4% (active); with SF-295 CNS it was -81.2% (active); in the assay with SF-539 CNS, -98.4% (active). In addition, the growth was 84.6% with UACC-257 melanoma and -56.6% (active) in the assay on M14 melanoma.

With `CC(=O)c1ccc(Nc2nccc(-c3ccc(Cl)cc3)n2)cc1`, the growth with NCI-H23 lung is 84.2%; in the assay on NCI-H226 lung, 54%; in the assay on NCI-H322M lung it was 100%; in the assay on HOP-62 NSCLC, 108%; in the assay with NCI-H460 lung it was 85.5%; in the assay on HOP-92 NSCLC, 109%. Besides, the growth in the assay on NCI-H522 lung was 90.8%; in the assay on A549/ATCC NSCLC it was 87%; in the assay with 786-0 renal, 101%; in the assay on COLO 205 colon, 105%; in the assay on DU-145 prostate it was 102%; in the assay on K-562 leukemia, 83.9%. Further, the growth in the assay on MALME-3M melanoma is 101%; in the assay with MDA-MB-231 breast it was 101%; with RXF 393 renal it was 103%; in the assay on SF-268 CNS, 93%; with SF-295 CNS, 101%; in the assay on SF-539 CNS it was 92.3%. The growth in the assay on UACC-257 melanoma is 106%; in the assay with M14 melanoma it was 101%.

On to `CCOC(=O)C1=C(C)N(C)C(=O)N(C)C1c1ccccc1` (stereo not given), for which the growth was 96.7% with NCI-H23 lung; 93.3% with NCI-H226 lung; 98.6% in the assay with NCI-H322M lung; 81.7% with HOP-62 NSCLC; 101% in the assay with NCI-H460 lung; 78.5% in the assay on HOP-92 NSCLC. Also, the growth with NCI-H522 lung is 86.9%; with A549/ATCC NSCLC, 104%; in the assay on 786-0 renal, 100%; with COLO 205 colon, 98.5%; in the assay with DU-145 prostate, 107%; in the assay with K-562 leukemia it was 82.2%. The growth was 87.2% in the assay with MALME-3M melanoma; 97.3% with MDA-MB-231 breast; 105% in the assay on RXF 393 renal; 108% in the assay with SF-268 CNS; 90.6% with SF-295 CNS; 91.4% with SF-539 CNS. In addition, the figures for the growth with UACC-257 melanoma and in the assay with M14 melanoma were 92.5% and 94.2%, respectively.

As to `O=C1c2c(c3c4cccnc4[nH]c3c3ccc4ccccc4c23)C(=O)N1O`, the growth is 35.5% with NCI-H23 lung; 72.3% in the assay with NCI-H226 lung; 77.8% with NCI-H322M lung; 55.8% in the assay on HOP-62 NSCLC; 32.4% in the assay with NCI-H460 lung; 81.7% in the assay with HOP-92 NSCLC. The growth in the assay on NCI-H522 lung is 19.9%; with A549/ATCC NSCLC, 83.6%; in the assay on 786-0 renal it was 68.5%; in the assay on COLO 205 colon it was 57.6%; in the assay with DU-145 prostate it was 54.8%; in the assay with K-562 leukemia it was 29.7%. For the same compound, the growth in the assay with MALME-3M melanoma was 63.1%; with MDA-MB-231 breast it was 85.9%; with RXF 393 renal, 47.9%; in the assay on SF-268 CNS, 37.6%; in the assay on SF-295 CNS, 91.8%; in the assay on SF-539 CNS, 39.6%. The growth in the assay with UACC-257 melanoma was 76.4%; in the assay on M14 melanoma, 49%.
